Measurements: the supplement of paper PMC10646978
± gives the standard deviation.

How the values were obtained:
Settings in all cases: modulator concentration 10 µM
[1] = test system: RAW-Dual (murine macrophage reporter line); experiment: NF-kB reporter (SEAP) activity fold change vs agonist alone; higher = enhanced NF-kB activity
Method in brief: (§1)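 RAW-Dual murine macrophage reporter cells were plated at 50 000 per well in 384-well plates, pin-transferred compound to 10 μM final, and pre-incubated for 1 hour at 37 °C before a PRR agonist was added and the cells incubated overnight. NF-κB activity was read from supernatant SEAP with QUANTI-Blue at 620 nm absorbance, and IRF activity from Lucia luciferase with QUANTI-Luc by luminescence. Each signal was expressed as fold change by dividing by the mean agonist-only control on the same plate. Two replicate plates were averaged, with errors obtained by propagation.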

[2] = test system: RAW-Dual (murine macrophage reporter line); experiment: IRF reporter (Lucia luciferase) activity fold change vs agonist alone; higher = enhanced IRF activity
Method in brief: as §1

[3] = test system: RAW-Dual (murine macrophage reporter line); experiment: viability score (confluency relative to resting cells, overnight) (fraction); higher = more viable, active = viable (0.7 or more)
Method in brief: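 RAW-Dual macrophages in 384-well plates were treated overnight with compound at 10 μM final. IncuCyte imaging recorded confluency, and IncuCyte software built two confluency masks across every imaged well. The viability score expresses confluency relative to resting cells and was judged against a cutoff, which a compound met only if both masks exceeded 70% of resting cells.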

[4] = agonist: CpG ODN 1826 0.5 ug/mL

Structure (SMILES)	NF-kB reporter [1, 4]	NF-kB reporter ([1]; agonist: LPS 0.1 ug/mL)	NF-kB reporter ([1]; agonist: MPLA […])	IRF reporter ([2]; agonist: 3'3'-cGAMP 10 ug/mL)	IRF reporter ([2]; agonist: LPS 0.1 ug/mL)	IRF reporter ([2]; agonist: MPLA […])	viability score [3]
Cc1ccc([N+](=O)[O-])cc1S(=O)(=O)N(C)C	1.05 ± 0.17	0.949 ± 0.077	1 ± 0.1	1.06 ± 0.037	1.09 ± 0.26	1.2 ± 0.12	1 (active)
COc1ccc(C2CC(=O)c3c(O)cc(O)cc3O2)cc1O (configuration not stated)	1.43 ± 0.35	1.14 ± 0.064	1.15 ± 0.073	0.845 ± 0.028	1.14 ± 0.21	1.1 ± 0.1	1 (active)
CC(=NN1CCN(C2c3ccccc3-c3ccccc32)CC1)c1ccccc1O	0.953 ± 0.12	0.94 ± 0.052	0.962 ± 0.069	1.02 ± 0.036	1.35 ± 0.12	0.984 ± 0.086	1.02 (active)
NC(=O)c1ccc(I)c([N+](=O)[O-])c1	0.743 ± 0.25	0.842 ± 0.23	0.828 ± 0.046	0.678 ± 0.024	0.905 ± 0.32	1 ± 0.13	0.981 (active)
COC(=O)C1=CN(CC2CCCO2)C=C(C(=O)OC)C1c1cccc(Br)c1 (configuration not stated)	0.886 ± 0.18	0.871 ± 0.088	0.944 ± 0.073	0.975 ± 0.037	1.21 ± 0.13	1.29 ± 0.13	1 (active)
O=c1c(O)c(-c2ccc(O)cc2O)oc2cc(O)cc(O)c12	1.03 ± 0.28	1.1 ± 0.066	1.01 ± 0.085	0.739 ± 0.027	1.11 ± 0.21	1.14 ± 0.14	1 (active)
Cc1nonc1OC(C)CNc1ccc([N+](=O)[O-])cc1 (configuration not stated)	0.989 ± 0.078	1.01 ± 0.083	1.14 ± 0.089	0.84 ± 0.11	0.995 ± 0.1	0.843 ± 0.15	0.998 (active)
CC(C)c1ccc(NC(=O)C2CCCCC2C(=O)O)cc1 (configuration not stated)	1.19 ± 0.074	1.06 ± 0.07	0.994 ± 0.071	0.93 ± 0.031	1.51 ± 0.1	1.24 ± 0.12	0.996 (active)
CC(=O)Nc1nnc(S(N)(=O)=O)s1	1.57 ± 0.56	1.08 ± 0.18	1.07 ± 0.11	0.941 ± 0.029	1.28 ± 0.32	0.921 ± 0.095	0.998 (active)
O=C1CCCN1c1ccc(Cn2cc(-c3nc(-c4ccc(F)cc4)no3)ccc2=O)cc1	0.981 ± 0.15	1.06 ± 0.086	1.01 ± 0.086	1.02 ± 0.053	1.04 ± 0.066	1.16 ± 0.15	1.01 (active)
O=C(NCCC(CCO)c1ccccc1)Nc1c(F)cccc1F (configuration not stated)	0.929 ± 0.078	1.02 ± 0.11	0.898 ± 0.041	0.972 ± 0.059	1.05 ± 0.084	0.978 ± 0.075	0.98 (active)
Cc1cc(C)c(S(=O)(=O)N2CCN(C(=O)N(C)C)CC2)c(C)c1	1.83 ± 0.4	1.21 ± 0.24	2.12 ± 0.63	0.505 ± 0.32	0.802 ± 0.48	0.738 ± 0.31	0.564 (inactive)
CN(Cc1cnc2nc(N)nc(N)c2n1)c1ccc(C(=O)NC(CCC(=O)O)C(=O)O)cc1 (configuration not stated) [Prestw-373]	0.987 ± 0.24	0.701 ± 0.04	0.87 ± 0.072	0.614 ± 0.037	1.16 ± 0.19	1.01 ± 0.13	0.791 (active)
CC(COc1ccccc1)N(CCCl)Cc1ccccc1.Cl (configuration not stated)	0.328 ± 0.025	0.177 ± 0.015	0.355 ± 0.012	0.053 ± 0.0051	0.0504 ± 0.0018	0.0594 ± 0.011	0.186 (inactive)
CCC(C)NC(=O)C(=O)Nc1cccc(C(F)(F)F)c1 (configuration not stated)	0.89 ± 0.093	1.05 ± 0.073	0.87 ± 0.052	1.04 ± 0.058	1.16 ± 0.18	0.959 ± 0.14	1.02 (active)
CN(C(=O)COc1coc(CN2CCN(c3ccccc3)CC2)cc1=O)c1ccccc1	0.931 ± 0.052	0.933 ± 0.06	0.977 ± 0.057	0.97 ± 0.034	1.18 ± 0.12	0.986 ± 0.088	1 (active)
C/C(=C(\CCOP(=O)(O)O)SC(=O)c1ccccc1)N(C=O)Cc1cnc(C)nc1N [Prestw-654]	1.03 ± 0.19	1.25 ± 0.15	1.1 ± 0.13	0.943 ± 0.031	1.04 ± 0.15	1.28 ± 0.14	0.974 (active)
O=C(O)c1ccccc1N(Cc1ccccc1)S(=O)(=O)c1ccccc1	1.14 ± 0.13	1 ± 0.15	1.08 ± 0.061	0.965 ± 0.1	1.06 ± 0.072	0.938 ± 0.14	0.984 (active)
CCOC(=O)C1=C(C)NC(=Cc2ccccc2[N+](=O)[O-])C1=O	1.66 ± 0.13	0.864 ± 0.2	0.872 ± 0.13	0.275 ± 0.024	0.0881 ± 0.019	0.064 ± 0.016	0.755 (active)
NC(=O)C1CCCc2c1[nH]c1ccc(Cl)cc21 (configuration not stated)	1.07 ± 0.15	1.1 ± 0.14	0.878 ± 0.05	0.959 ± 0.044	1.19 ± 0.25	1.24 ± 0.098	0.959 (active)
Oc1c(Cl)cc(Cl)cc1C=Nc1cc(Cl)cc(Cl)c1	0.734 ± 0.14	0.915 ± 0.076	0.761 ± 0.066	0.437 ± 0.019	1.05 ± 0.1	1.09 ± 0.14	0.734 (active)
CNCCCC12CCC(c3ccccc31)c1ccccc12.Cl	0.507 ± 0.083	1.1 ± 0.24	1.32 ± 0.074	0.542 ± 0.038	1.36 ± 0.34	2.48 ± 0.34	0.29 (inactive)
Cl.O=C1c2cccc3c2[C@H](CCC3)CN1[C@@H]1CN2CCC1CC2	1.03 ± 0.17	0.655 ± 0.053	0.823 ± 0.11	0.582 ± 0.022	0.918 ± 0.17	0.987 ± 0.12	0.974 (active)
O=C(O)CSc1nnc(Br)n1-c1ccc(C2CC2)c2ccccc12	1.08 ± 0.15	0.924 ± 0.32	0.899 ± 0.05	0.624 ± 0.15	1.35 ± 0.31	1.28 ± 0.1	1 (active)
COc1ccc(CNC(=O)NCC#CCOc2cccc(C(F)(F)F)c2)cc1OC	1.07 ± 0.11	1.07 ± 0.098	0.95 ± 0.063	1.01 ± 0.05	1.09 ± 0.13	1.13 ± 0.29	1.01 (active)
CCOCCn1c(N2CCCN(C)CC2)nc2ccccc21 [Prestw-1274]	0.77 ± 0.17	1.24 ± 0.17	1.03 ± 0.08	1.01 ± 0.027	1.19 ± 0.21	1.44 ± 0.15	0.996 (active)
